RORgamma inh – blocks mouse ROR gamma transcriptional activity. P51450. Drosophila S2 Gal4-RORgamma UAS-luciferase reporter, 20 h. Potency, µM (titrated, usually from 53.6 µM), for inactives: at the top dose activity change, negative = inhibition, usual class: inhibitors. 310,000 tested, 5.4% active; further: potency means the concentration at half of the fitted maximal effect; on the % scale 0 is the no-effect control and ±100 the full control effect; nearly all actives have a fitted effect of over 60% in size
Target sequence (P51450 whole entry, looked up, the tested form may be a part): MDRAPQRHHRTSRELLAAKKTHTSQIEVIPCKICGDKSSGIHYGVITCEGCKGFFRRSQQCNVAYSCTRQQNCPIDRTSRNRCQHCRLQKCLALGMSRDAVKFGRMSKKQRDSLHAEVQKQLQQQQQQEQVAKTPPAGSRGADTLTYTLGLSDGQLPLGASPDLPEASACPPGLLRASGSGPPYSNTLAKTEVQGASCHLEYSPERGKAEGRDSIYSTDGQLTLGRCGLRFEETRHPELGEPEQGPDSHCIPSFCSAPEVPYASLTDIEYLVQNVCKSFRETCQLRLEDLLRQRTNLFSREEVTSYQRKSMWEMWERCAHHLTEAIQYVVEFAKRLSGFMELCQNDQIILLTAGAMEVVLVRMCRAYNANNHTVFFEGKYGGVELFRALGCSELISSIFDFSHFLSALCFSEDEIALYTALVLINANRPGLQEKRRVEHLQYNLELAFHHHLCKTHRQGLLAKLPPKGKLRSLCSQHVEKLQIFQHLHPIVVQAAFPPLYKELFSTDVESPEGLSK
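Read-out: Photinus luciferase luminescence; inhibitors lower reporter signal. Insect Schneider cells with Gal4-ROR gamma fusion under metallothionein promoter, UAS reporter; 700 uM final copper sulfate induction, 20 hr, ambient temperature.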
uPA surface inh – inhibitors of cell surface uPA generation; cell surface uPA generation assay, qHTS; Potency, µM (top dose mostly 38.3 µM), for inactives: at the highest dose activity change, negative = inhibition, most hits filed as inhibitors; 330,000 tested, 0.31% active; active means well fitted inhibition curve with a large enough effect; inconclusive means small, poorly fitted or top-dose-only effect; inactive means no such curve, though single readings can be large or run the other way; tested in mouse RAW 264.7 cells; further: potency means the concentration at half of the fitted maximal effect; on the % scale 0 is the no-effect control and ±100 the full control effect; nearly all actives have a fitted effect of over 55% in size
Gal4-VP16 FLuc – Gal4-VP16 reporter inhibition counter-screen; Drosophila S2 Gal4-VP16 UAS-luciferase, luminescence, 20 h; Potency, µM (doses to about 53.6 µM), for inactives: top-dose activity, negative = inhibition, actives largely listed as inhibitors; 310,000 tested, 3.5% active; AID 2546;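 further: Gal4-VP16 expression switched on by copper sulfate through the metallothionein promoter; potency means the concentration at half of the fitted maximal effect; on the % scale 0 is the no-effect control and ±100 the full control effect; nearly all actives have a fitted effect of over 50% in size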
TRPV1 PAM – human TRPV1 potentiation | AID 540277 | TRPV1-expressing cells, Fluo-8 calcium influx, capsaicin EC20 potentiation | potentiation, % at 8.33 µM | 320,000 tested, 0.02% active; in the data active means potentiation above about 80%; inconclusive means between about 30% and that limit; further: 0% is about no effect
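Cells expressing TRPV1 were dye-loaded with Fluo-8 and read kinetically: 10 s baseline, 3 min after compound (agonist portion), then 2 min after EC20 capsaicin (allosteric enhancer portion). Calcium-bound dye fluorescence at 480/520 nm.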
TRPV1 ag – agonists of human vanilloid receptor 1 (TRPV1); TRPV1-expressing cells, Fluo-8 calcium influx, agonist mode; 320,000 tested, 0.19% active; activation, % at 8.33 µM; in the data active means activation above about 80%; inconclusive means between about 30% and that limit; further: 0% is about no effect
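Cells expressing TRPV1 were dye-loaded with Fluo-8 and read kinetically: 10 s baseline, 3 min after compound (agonist portion), then 2 min after EC20 capsaicin (allosteric enhancer portion). Calcium-bound dye fluorescence at 480/520 nm.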
Active calls of the source: *; [ ] = remark or other dose. Hits are enriched below; roughly 5.8% of the tested compounds scored in any of these assays. Unless noted, the call rests on the fitted dose curve; in most records, active means well fitted curve in the direction sought with a large enough effect; inconclusive means small, poorly fitted or top-dose-only effect, or another doubt; inactive means no such curve, though single readings can be large; an effect the other way counts as inactive or inconclusive.

Screening Cc1cc2c([nH]c3ccccc32)c(C)n1 returned RORgamma inh 1µM*, uPA surface inh -9%, Gal4-VP16 FLuc -16%, TRPV1 PAM 6 and TRPV1 ag 1.
Screening COc1ccc(NC(=O)c2cc3cccc(OC)c3oc2=Nc2ccc(C(=O)O)cc2)cc1OC returned RORgamma inh 0.45µM*, uPA surface inh -6%, Gal4-VP16 FLuc inconclusive, TRPV1 PAM 7 and TRPV1 ag 1.
O=C(N/N=C/c1cn(-c2ccccc2)nc1-c1cc2ccccc2o1)c1ccncc1 was read as RORgamma inh 2.8µM*, uPA surface inh -17%, Gal4-VP16 FLuc 4.5µM*, TRPV1 PAM -11 and TRPV1 ag inconclusive.
For COC(=O)[C@H](C)NC(=O)C/C=C\[C@@H](C)CO the results were RORgamma inh 5%[10 µM] and Gal4-VP16 FLuc -8%[10 µM].
COC(=O)c1ccc(C)c(NC(=O)CCSc2ccc(Cl)cc2)c1 was read as RORgamma inh -1%, uPA surface inh 3%, Gal4-VP16 FLuc -8%, TRPV1 PAM inconclusive and TRPV1 ag 4.
`Cc1ccc(C(=O)NC2CCCc3ccccc32)cc1[N+](=O)[O-]` (stereo unspecified) gave RORgamma inh 7%, uPA surface inh inconclusive, Gal4-VP16 FLuc -23%, TRPV1 PAM -18 and TRPV1 ag inconclusive.
`O=[N+]([O-])c1ccc(N2CCOCC2)cc1O` gave RORgamma inh 14%, uPA surface inh -7%, Gal4-VP16 FLuc 13%, TRPV1 PAM 25 and TRPV1 ag -2.
CCCCOC(=O)c1ccc(NC(=S)NC(=O)c2c(Br)c(C)nn2C)cc1 was read as RORgamma inh 16µM*, uPA surface inh -9%, Gal4-VP16 FLuc 13µM*, TRPV1 PAM 5 and TRPV1 ag -5.
Screening CCCCn1c(-c2c(Cl)c(C)nn2C)n[nH]c1=S returned RORgamma inh 2.2µM*, uPA surface inh -2%, Gal4-VP16 FLuc -2%, TRPV1 PAM 7 and TRPV1 ag -3.
`CCOc1ccc(CNC(=S)N/N=C/c2ccncc2)cc1` gave RORgamma inh 10µM*, uPA surface inh inconclusive, Gal4-VP16 FLuc 13µM*, TRPV1 PAM -7 and TRPV1 ag 6.
Screening COC(=O)N/N=C\c1c(C)[nH]n(-c2ccccc2)c1=O returned RORgamma inh 11µM*, uPA surface inh 0%, Gal4-VP16 FLuc inconclusive, TRPV1 PAM 2 and TRPV1 ag 0.
For Cc1cccc(NC(=S)N(c2ccccc2)C(C)C)c1C the results were RORgamma inh 14µM*, uPA surface inh -3%, Gal4-VP16 FLuc 25µM*, TRPV1 PAM -9 and TRPV1 ag -4.
`CCOc1ccccc1N1CC(C(=O)N2CCOCC2)CC1=O` (stereo unspecified) gave RORgamma inh -37%, uPA surface inh 7%, Gal4-VP16 FLuc 0%, TRPV1 PAM -11 and TRPV1 ag 9.
`CCC(=O)NNc1nc2c(C)c(C)ccc2s1` gave RORgamma inh 7.9µM*, uPA surface inh 7%, Gal4-VP16 FLuc -29%, TRPV1 PAM -1 and TRPV1 ag -1.
Screening CN(C)c1ccc(-c2cncnc2-n2ccnc2)cc1 returned RORgamma inh -27% and Gal4-VP16 FLuc -19%.
CC(C)c1ccccc1-n1c(-c2cccnc2)n[nH]c1=S was read as RORgamma inh inconclusive, uPA surface inh 1%, Gal4-VP16 FLuc -28%, TRPV1 PAM -24 and TRPV1 ag -1.
Cc1cc(Nc2ccc(Br)cc2F)n2nc(C)nc2n1 was read as RORgamma inh 3.2µM*, uPA surface inh -11%, Gal4-VP16 FLuc 7.9µM*, TRPV1 PAM 18 and TRPV1 ag 2.
Screening Cc1ccccc1NC(=S)N(CCN1CCCCCC1)Cc1cccs1 returned RORgamma inh 10µM*, uPA surface inh -8%, Gal4-VP16 FLuc inconclusive, TRPV1 PAM -7 and TRPV1 ag 16.
Screening Cc1ccc(NC(=S)NCCSc2ccc(Cl)cc2)c(C)c1 returned RORgamma inh 0.79µM*, uPA surface inh 0%, Gal4-VP16 FLuc 1µM*, TRPV1 PAM -28 and TRPV1 ag -5.
Screening CC1CCN(S(=O)(=O)c2ccc3nc(-c4ccccn4)cc(C(=O)NCCN(C)Cc4ccccc4)c3c2)CC1 returned RORgamma inh -10%, uPA surface inh 11%, Gal4-VP16 FLuc 2%, TRPV1 PAM 9 and TRPV1 ag 0.
CC(=O)Nc1ccc(NC(=S)NC(=O)/C=C/c2ccco2)cc1 was read as RORgamma inh 20%, uPA surface inh 1%, Gal4-VP16 FLuc 17%, TRPV1 PAM 10 and TRPV1 ag 0.
Screening Cn1c(/C=C/c2ccc(Cl)cc2)c([N+](=O)[O-])c(=O)n(C)c1=O returned RORgamma inh inconclusive, uPA surface inh 5.6µM*, Gal4-VP16 FLuc -19%, TRPV1 PAM 1 and TRPV1 ag 2.
`COc1cc(C(=O)NNC(=S)NC(=O)c2ccc(F)cc2)cc(OC)c1OC` gave RORgamma inh inconclusive, uPA surface inh -16%, Gal4-VP16 FLuc inconclusive, TRPV1 PAM inconclusive and TRPV1 ag -4.
`CCOc1ccc(N(CC(=O)Nc2cccc(Cl)c2)S(=O)(=O)c2c(C)noc2C)cc1` gave RORgamma inh 16µM*, uPA surface inh inconclusive and Gal4-VP16 FLuc 13µM*.
C=CCc1cc(C(=O)N2CCCCC2)ccc1O was read as RORgamma inh -4%[0.365 µM], uPA surface inh 7%, TRPV1 PAM -2 and TRPV1 ag 4.
Cc1ccc2cccc(Oc3nnnn3-c3ccccc3)c2n1 was read as RORgamma inh inconclusive, uPA surface inh -1%, Gal4-VP16 FLuc 3%, TRPV1 PAM 0 and TRPV1 ag 2.
`COc1ccc(NC(=O)c2ccc(Cc3ccc(C)cc3)o2)cc1` gave RORgamma inh 29%, uPA surface inh -7%, Gal4-VP16 FLuc 2%, TRPV1 PAM -7 and TRPV1 ag 0.
For CN(C)S(=O)(=O)c1ccc(C(=O)Nc2nc3ccccc3[nH]2)cc1 the results were RORgamma inh 11µM*, uPA surface inh -8%, Gal4-VP16 FLuc inconclusive, TRPV1 PAM 4 and TRPV1 ag 2.
COc1ccc(-c2cn(-c3ccc(C)c(C)c3)c(=S)[nH]2)cc1OC was read as RORgamma inh inconclusive, uPA surface inh 17%, Gal4-VP16 FLuc 13µM*, TRPV1 PAM -23 and TRPV1 ag -1.
For COc1ccc(/C=N/NC(=O)c2ccncc2)cc1Cn1nc([N+](=O)[O-])c(Br)c1C the results were RORgamma inh 21%, uPA surface inh 6%, Gal4-VP16 FLuc 2%, TRPV1 PAM -1 and TRPV1 ag 6.
For COc1ccc(-c2n[nH]c(=S)n2-c2ccccc2C)cc1OC the results were RORgamma inh 11µM*, uPA surface inh 1%, Gal4-VP16 FLuc inconclusive, TRPV1 PAM 6 and TRPV1 ag -1.
Screening CC(C)=CCc1c(O)cc(O)c2c1O[C@H](c1ccccc1)CC2=O returned RORgamma inh 1% and Gal4-VP16 FLuc -18%.

Assay outcomes deposited in PubChem BioAssay by National Center for Advancing Translational Sciences (NCATS).
